Results on 57 compounds are retold here after PubChem BioAssay AID493034 (The Scripps Research Institute Molecular Screening Center, 2011).

Screen size: about 2,400 compounds; about 2,200 (92%) were called active. The set was probably picked from earlier hits. The list shows a part of the results. Values without a mark were called inactive.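 The calls were made as follows: active = mean inhibition over triplicate runs exceeds the cutoff derived for the earlier primary screen (cut at about 25% in these data); inactive = the rest.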

Chain of Platelet-activating factor acetylhydrolase IB subunit alpha2 (Homo sapiens) (P68402 whole entry, looked up): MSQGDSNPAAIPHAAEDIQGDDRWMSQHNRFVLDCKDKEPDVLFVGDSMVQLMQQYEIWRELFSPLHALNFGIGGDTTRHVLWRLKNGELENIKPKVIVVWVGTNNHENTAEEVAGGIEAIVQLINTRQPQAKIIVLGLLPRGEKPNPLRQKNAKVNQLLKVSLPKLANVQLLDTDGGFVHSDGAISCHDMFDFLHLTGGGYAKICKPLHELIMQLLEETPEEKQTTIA

This assay has as its target Platelet-activating factor acetylhydrolase IB subunit alpha2 (Homo sapiens) (UniProt P68402). Briefly: PAFAH1B2 inhibitors, confirmation, biochemical, fluorescence polarization, FP-rhodamine probe, triplicate (AID 493034).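 Also: 0% = enzyme with DMSO and 100% = wells lacking PAFAH1B2 protein; inhibitors lower polarization by leaving the probe unbound.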 Conditions: recombinant PAFAH1B2, FP-rhodamine probe fluorescence polarization; at 3.39 µM; hits give high values.
`CCCCn1c(N)c(N(CC(C)C)C(=O)CN2C(=O)NC3(CCC(C(C)(C)CC)CC3)C2=O)c(=O)[nH]c1=O` (configuration not stated): the inhibition was 16.4%.

On to `CC(Oc1ccc(Cl)cc1)C(=O)OCC(=O)Nc1ncc(Cl)cc1Cl` (configuration not stated), for which the inhibition was 23.2%.

Consider `CC(=O)NC(Cc1c[nH]c2ccccc12)C(=O)OCC(=O)N1CCN(S(=O)(=O)c2ccc(Cl)cc2)CC1` (configuration not stated), for which the inhibition is 84.9% (active).

With `CCCCOc1ccc(CNC(=O)NS(=O)(=O)c2ccc(OCC(C)C)cc2)cc1`, the inhibition was 57.7% (active).

Take `N#Cc1c(NC(=O)Cn2c(=O)oc3ccccc32)oc(-c2ccccc2)c1-c1ccccc1`: the inhibition is 45% (active).

In the case of `Cc1ccc(S(=O)(=O)N2[C@@H](c3ccc(Cl)cc3)C(C(=O)O)=C[C@H]2C(C)(C)C)cc1`, the inhibition is 21%.

As for `O=[N+]([O-])c1ccc(O)c(/C=N/Nc2nc3ccccc3[nH]2)c1`, the inhibition was 28.4% (active).

For `O=C(Nc1ccccc1Cl)Oc1ccc(-c2ccccc2)cc1`, the inhibition was 53.8% (active).

On to `N#Cc1c(-c2ccccc2)nc(SCC(=O)Nc2ccc(OC(F)(F)Cl)cc2)[nH]c1=O`, for which the inhibition is 76.1% (active).

Take `C/C(=N\O)C1/C(=N/O)CC2C1C2(C)C` (configuration not stated): the inhibition is 31.7% (active).

In the case of `N=c1c[n+](-c2ccc(Cl)cc2)[n-]o1`, the inhibition is 18.1%.

On to `CC(Oc1ccc2c(-c3ccccc3)cc(=O)oc2c1)C(=O)N[C@H](Cc1c[nH]c2ccccc12)C(=O)O` (some centres not stated), for which the inhibition was 64.3% (active).

`O=C(N/N=C/c1cc([N+](=O)[O-])ccc1O)Nc1ccccc1`: the inhibition is 16.1%.

Take `O=C(Oc1ccc(-c2ccccc2)cc1)c1ccco1`: the inhibition was 23.7%.

Regarding `CCOc1cc(/C=C(/C#N)c2ccc(Cl)cc2)cc(Cl)c1OCC(=O)O`, the inhibition was 42.5% (active).

`Cc1ccc(S(=O)(=O)n2nc(-c3cccnc3)nc2N)cc1`: the inhibition was 23.2%.

`O=C(O)c1[nH]c2ccccc2c1C(c1cc(Cl)cc([N+](=O)[O-])c1O)c1c(C(=O)O)[nH]c2ccccc12`: the inhibition was 43.8% (active).

As for `CC(=O)NN1C(=O)/C(=C/c2ccc(C(C)C)cc2)SC1=S`, the inhibition is 28.4% (active).

Regarding `O=C(CCN1C(=O)/C(=C/c2ccccc2Cl)SC1=S)NC1=NCCS1`, the inhibition is 6.52%.

On to `CC1CCN(S(=O)(=O)c2ccc(NC(=O)CN3CCOCC3)cc2)CC1`, for which the inhibition is 20.2%.

Regarding `CCOc1cc(Br)cc(C(c2c(C(=O)O)[nH]c3ccccc23)c2c(C(=O)O)[nH]c3ccccc23)c1O`, the inhibition was 62.7% (active).

For the compound `O=C1OC(c2ccccc2)=N/C1=C/c1cccc(OC(=O)c2cccs2)c1`, the inhibition is 15.5%.

With `NC(=O)CSc1ccc(Br)cc1`, the inhibition was 39.5% (active).

Turning to `O=C(O)c1cccc(COc2ccc3c(c2)CCC3)c1`, the inhibition was 40% (active).

For the compound `O=[N+]([O-])c1cc(-c2cnc3ccccc3n2)ccc1Oc1ccc(Br)cc1`, the inhibition is 51.6% (active).

`Cc1ccc(CN2[C@@H](CC3CCCCC3)COCCS2(=O)=O)cc1`: the inhibition was 23.1%.

With `CN(C(=O)CSc1nc(-c2ccc(C(C)(C)C)cc2)c(C#N)c(=O)[nH]1)C1CCCCC1`, the inhibition was 20.1%.

In the case of `N#CC1=C(N)c2ccccc2CC12CCCCC2`, the inhibition is 17.4%.

For `N=c1c(S(=O)(=O)c2ccc(Br)cc2)cc2c(=O)n3ccccc3nc2n1CCN1CCOCC1`, the inhibition was 22.9%.

Turning to `CC(=O)Nc1ccc(NC(=O)C(C)OC(=O)C2(c3ccc(F)cc3)CCCC2)cc1` (configuration not stated), the inhibition was 23.3%.

Regarding `CCCCNC(=O)c1cccc(S(=O)(=O)N2CC3(C)CC2CC(C)(C)C3)c1` (configuration not stated), the inhibition was 19.5%.

`O=c1[nH]c(CCl)nc2cc(-c3ccc(Cl)cc3)sc12`: the inhibition is 61% (active).

For the compound `Nc1nc(-c2ccccc2)cs1`, the inhibition is 35.5% (active).

With `C[C@@H]1CN([C@H](C)CO)C(=O)c2cccc(NC(=O)NC3CCCCC3)c2O[C@@H]1CN(C)C(=O)Nc1ccc(C(F)(F)F)cc1`, the inhibition is 55.7% (active).

In the case of `COc1ccc(CCN(C)Cc2c(O)ccc3cc(Br)ccc23)cc1OC`, the inhibition is 14.9%.

With `CCCCOc1ccc(S(=O)(=O)NC(=O)NCc2ccc(OCCC)cc2)cc1`, the inhibition is 32.1% (active).

Take `Nc1ccc(CSc2ccc(Cl)cc2)cc1`: the inhibition is 21.7%.

In the case of `S=c1[nH]nc(CSCCOc2ccc(Cl)cc2Cl)o1`, the inhibition was 23.3%.

Regarding `COc1cc(C=O)ccc1OCCSc1ccc(C)cc1`, the inhibition was 23%.

For `Cc1ccc(S(=O)(=O)N2CCC(=O)N(C(COC(=O)Nc3ccccc3)Cc3ccccc3)CC2)cc1` (configuration not stated), the inhibition is 32.5% (active).

Regarding `O=C(O)c1[nH]c2ccccc2c1C(c1cc(Br)ccc1O)c1c(C(=O)O)[nH]c2ccccc12`, the inhibition is 89.5% (active).

In the case of `CC(Sc1ccc(Br)cc1)C(N)=O` (configuration not stated), the inhibition was 27.6% (active).

For `COC(=O)c1sc(-c2ccc(Cl)cc2)cc1NC(=O)COCC(=O)O`, the inhibition is 11.5%.

As to `O=S(=O)(c1ccc(Cl)cc1)N1CCCC(C(F)(F)F)C1` (configuration not stated), the inhibition was 22.5%.

Take `CC(C)CCNC(=O)Cc1c(C(=O)O)[nH]c2ccc(Cl)cc12`: the inhibition is 43.9% (active).

For `CCCCCCCCCCCCCC(=O)O`, the inhibition was 22.4%.

As to `COc1ccc([N+](=O)[O-])cc1N(CC(=O)NCCSc1ccc(C)cc1)S(C)(=O)=O`, the inhibition was 22.5%.

In the case of `Cc1ccc(C(c2nnnn2Cc2ccccc2)N2CCN(Cc3ccccc3)CC2)cc1` (configuration not stated), the inhibition is 16.6%.

Turning to `CC1=CC(=NNS(=O)(=O)c2ccc([N+](=O)[O-])cc2)CC(C)(C)C1`, the inhibition was 23.5%.

With `COc1cccc(/C=N/Nc2ccc(S(=O)(=O)Nc3ccccc3C(=O)O)cc2[N+](=O)[O-])c1O`, the inhibition was 20.4%.

As to `COc1ccccc1NC(=O)COC(=O)C12CC3CC(CC(Br)(C3)C1)C2`, the inhibition is 26.2% (active).

Take `CC(C)C(C(=O)Nc1nccs1)c1ccc(Cl)cc1` (configuration not stated): the inhibition is 17.2%.

As for `COc1cc(/C=C2\SC(=S)N(CCCCC(=O)O)C2=O)ccc1OS(=O)(=O)c1ccc(C)cc1`, the inhibition was 30.5% (active).

Regarding `C[C@@H]1CN([C@H](C)CO)C(=O)c2cccc(NC(=O)Nc3ccc(F)cc3)c2O[C@H]1CN(C)C(=O)Nc1ccc(C(F)(F)F)cc1`, the inhibition was 39.6% (active).

As to `O=C1NC[C@@H](c2ccccc2)OC(=O)[C@@H](Cc2ccc(F)cc2)CC/C=C/C[C@H]1CC(=O)N(CCO)Cc1ccccc1`, the inhibition was 57.9% (active).

In the case of `O=C(O)CCn1cc(/C=C\C(=O)c2ccc(Cl)cc2)c(-c2cccc(Br)c2)n1`, the inhibition was 41.1% (active).

`O=C(Nc1sc(-c2ccccc2)cc1C(=O)O)c1ccccc1`: the inhibition is 28.8% (active).
